In test [1] the test system is Human papillomavirus type 1a protein E7 (residues 44-93). Kind of test: HPV1a E7 fragment binders on microarrays, primary screen, biochemical, small-molecule microarray, residues 44-93, 635 nm fluorescence (AID 1108).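 Note: E7 fragment applied at 1 µg/mL in TBST for 1 h at 4 C; score combines spot fluorescence with its signal to noise ratio.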 The following applies: small-molecule microarray binding, fluorescence 635 nm; higher = more signal.
Test [2] can be described thus: modulators of HCV replicon luciferase signal, primary screen, HCV replication inhibitor project, Huh7 cells, luciferase reporter (AID 1109).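 Note: huh7 hepatoma cells harbouring a luciferase neomycin HCV replicon reporter; luciferase luminescence as measure of HCV replicon replication; test concentration not given here.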 The following applies: 48 h, higher = more signal. For orientation: In antiviral work, replicon cells carry a viral genome segment that copies itself.
The target of test [3] is Left-right determination factor 2 (Homo sapiens) (UniProt O00292). Kind of test: LEFTY2 binders on small-molecule microarrays, primary screen, biochemical, small-molecule microarray, 635 nm fluorescence scan (AID 1110). The following applies: LEFTY2 binding, higher = more signal.
Left-right determination factor 2 (Homo sapiens), sequence (O00292 whole entry, looked up): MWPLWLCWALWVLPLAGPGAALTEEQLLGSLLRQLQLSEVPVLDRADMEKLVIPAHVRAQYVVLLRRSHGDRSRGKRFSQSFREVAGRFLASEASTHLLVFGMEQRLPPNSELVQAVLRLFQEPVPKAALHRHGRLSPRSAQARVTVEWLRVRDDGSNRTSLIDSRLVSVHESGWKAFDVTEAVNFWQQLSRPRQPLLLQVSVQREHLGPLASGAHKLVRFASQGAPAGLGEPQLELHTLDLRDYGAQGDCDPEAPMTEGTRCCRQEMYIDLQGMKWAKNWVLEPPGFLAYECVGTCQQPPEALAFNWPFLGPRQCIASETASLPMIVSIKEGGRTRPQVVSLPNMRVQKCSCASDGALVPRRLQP
The target of test [4] is Calmodulin-1 (Homo sapiens) (UniProt P0DP23). Description: CALM1 binders on microarrays, EGTA buffer, profiling panel, biochemical, small-molecule microarray, Cy5-labelled CALM1 (AID 1111).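 Note: labelled calmodulin applied in Tris saline Tween buffer holding calcium plus EGTA and DTT.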 The following applies: Cy5-CALM1 binding fluorescence, higher = more signal.
Test [5] has the same target. Kind of test: calcium-bound CALM1 binders on microarrays, profiling panel, artefact control for SMM control-protein annotation, biochemical, small-molecule microarray, Cy5-labelled CALM1, plus calcium (AID 1112).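 Note: score merges spot fluorescence with signal to noise from triplicate slides.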 The following applies: Cy5-CALM1 binding fluorescence, higher = more signal.
Test [6] is described as follows: small-molecule microarray binders of probe aWnt5a, primary screen, biochemical, biotinylated probe, 635/667 nm fluorescence (AID 1113).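 Note: score merges 667 nm fluorescence intensity with signal-to-noise per printed feature.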 The following applies: higher = more signal.
A short description of test [7]: small-molecule microarray binders of probe aShh, primary screen, biochemical, biotinylated probe, 635/667 nm fluorescence (AID 1114).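 Note: probe is biotin-labelled aShh protein from a stem cell growth factor screen; measures binding of labelled protein to compounds printed on the slide; score merges feature fluorescence at 667 nm with signal-to-noise.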 The following applies: higher = more signal.
A short description of test [8]: small-molecule microarray binders of probe aNog, primary screen, biochemical, biotinylated probe, 635/667 nm fluorescence (AID 1115).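 Note: probe is biotinylated aNog protein used at 0.15 µg/mL for 1 h at 4 C; z-score combines 667 nm fluorescence of each spot with its signal to noise.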 The following applies: higher = more signal.
The target of test [9] is Torsin-1A-interacting protein 1 (Homo sapiens) (UniProt Q5JTV8). Description: LAP1 binders from COS7 cell lysate, primary screen, small-molecule microarray, 635/667 nm fluorescence (AID 1116). The following applies: COS7-hLAP1 lysate binding, 635 nm fluorescence, higher = more signal.
Torsin-1A-interacting protein 1 (Homo sapiens), sequence (Q5JTV8 whole entry, looked up): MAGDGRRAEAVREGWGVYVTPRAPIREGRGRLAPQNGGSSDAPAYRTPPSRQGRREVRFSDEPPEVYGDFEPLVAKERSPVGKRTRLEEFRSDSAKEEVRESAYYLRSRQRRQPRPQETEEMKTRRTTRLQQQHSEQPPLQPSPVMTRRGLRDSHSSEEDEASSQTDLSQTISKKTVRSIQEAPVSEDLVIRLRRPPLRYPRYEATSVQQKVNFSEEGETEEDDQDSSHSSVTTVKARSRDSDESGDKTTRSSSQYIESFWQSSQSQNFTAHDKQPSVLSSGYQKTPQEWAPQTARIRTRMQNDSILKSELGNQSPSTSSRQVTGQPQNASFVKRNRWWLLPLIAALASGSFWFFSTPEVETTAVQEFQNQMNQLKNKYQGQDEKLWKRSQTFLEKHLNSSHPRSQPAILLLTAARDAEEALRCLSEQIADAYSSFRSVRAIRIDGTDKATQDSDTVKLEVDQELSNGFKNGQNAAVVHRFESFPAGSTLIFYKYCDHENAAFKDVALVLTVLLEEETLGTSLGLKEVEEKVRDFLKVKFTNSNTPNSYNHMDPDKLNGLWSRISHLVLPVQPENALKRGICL
The target in test [10] is Alpha-bungarotoxin (Bungarus multicinctus) (UniProt P60615). Description: alpha-bungarotoxin binders on microarray, profiling panel, artefact control for SMM control protein annotation, biochemical, small-molecule microarray, Alexa647 label, 635/667 nm fluorescence (AID 1117). The following applies: alpha-BTX-A647 binding fluorescence, higher = more signal.
Alpha-bungarotoxin (Bungarus multicinctus), sequence (P60615 whole entry, looked up): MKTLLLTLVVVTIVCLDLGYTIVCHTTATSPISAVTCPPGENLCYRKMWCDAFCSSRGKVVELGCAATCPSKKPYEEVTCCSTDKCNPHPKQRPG

For eleven compounds, composite z-score and z-score results are on record in PubChem BioAssay.

The structures appear in SMILES notation.

For `CCCNC(=O)[C@@]1(C)c2ccccc2C(=O)N(c2ccc(C)cn2)[C@H]1c1ccc(CO)cc1`, the composite z-score in [1] was -0.846; in [3], 0.384; in [4] it was -0.474; in [5] it was -0.524; in test [6], -0.124; in [7] it was -0.291. The composite z-score was 0.0373 in test [8], 0.311 in test [9] and -0.163 in test [10]. Besides, the z-score in test [2] was determined as 0.155.
As to `O=C1OCCC=C[C@H]2OC34C=CCN(c5ccc6ccccc6c5)C(=O)[C@H]3N(CCCO)C(=O)[C@@H]4C12` (stereo not given in full), the composite z-score in [1] was -2; in test [3] it was -1.31; in [4] it was -0.834; in test [5], -0.885; in test [6], -0.294; in [7], -0.153. Besides, the results for the composite z-score in test [8], in [9] and in test [10] were 0.181, -1.25 and -1.27, respectively. Moreover, the z-score in test [2] was -0.24.
As for `C=CCC(OC(C)=O)[C@@H]1[C@@H](N(Cc2cc3ccccc3o2)C(=O)Cc2ccc(F)cc2)c2cc(OCCCO)ccc2N1C(=O)Cc1ccc2ccccc2c1` (stereo not given in full), the composite z-score is -0.266 in [1]; -0.537 in test [3]; 0.0637 in test [4]; 0.34 in test [5]; -0.147 in test [6]; 0.0639 in [7]. The values for the composite z-score in test [8], in test [9] and in [10] were -0.136, 0.0568 and 0.317, respectively. In test [2], this compound showed a z-score of 0.185.
With `OCCCC1=CC(c2ccc(CN3CCCC3)cc2)N(Cc2cc3c(cc2Br)OCO3)CC1` (stereo not given), the composite z-score in test [1] is -0.377; in test [3], 0.477; in test [4] it was -0.464; in test [5] it was -0.811; in [6] it was -0.0735; in test [7] it was 0.0611. For the same compound, the composite z-score is 0.162 in test [8], 1.17 in test [9] and 0.396 in test [10]. In addition, in [2], the z-score is -3.23.
For `COC(=O)[C@@]1(Cc2ccc(OC)cc2)[C@H]2c3cc(C(=O)N4CCCC4)n(CCc4c[nH]c5ccc(O)cc45)c3C[C@H]2CN1C(=O)c1ccccc1`, the composite z-score in test [1] turned out to be 1.39; in [3], 0.148; in test [4], 0.797; in test [5], 0.202; in [6], 0.14; in test [7] it was 0.315. For the same compound, the values for the composite z-score in test [8], in test [9] and in test [10] were 0.863, 1.4 and 0.485, respectively. This compound had a z-score in [2] of -1.51.
`CCCCCN1CC=CC23O[C@@H]4/C=C\CCCOC(=O)C4[C@H]2C(=O)N(C(C)CO)[C@@H]3C1=O` (stereo not given in full): the composite z-score in test [1] is -0.141; in [3] it was -1.67; in [4] it was -0.452; in test [5] it was -0.254; in [6], -0.203; in [7], -0.181. The composite z-score was -0.0057 in test [8], -0.111 in test [9] and 2.97 in test [10]. This compound also displayed a z-score in [2] of -0.646.
With `CCCC=C(CCC)[C@@H](NC(=O)c1cccs1)c1ccc(C(=O)OC)cc1`, the composite z-score is 0.805 in [1]; 0.698 in test [3]; 0.318 in test [4]; -0.276 in [5]; 1.34 in [6]; 2.03 in test [7]. The figures for the composite z-score in test [8], in [9] and in [10] were 2.91, 0.406 and 0.159, respectively. Further, in [2], the z-score is -0.122.
Consider `CCOC(=O)C[C@H]1[C@H](OC(=O)c2ccccc2-c2ccccc2)[C@@H](NC(=O)c2ccc3ccccc3c2)c2cc(OCCCO)ccc2N1C(=O)c1ccccc1`, for which the composite z-score in test [1] is 0.461; in [3], 0.596; in test [4] it was -0.09; in [5], -0.332; in [6], -0.0981; in test [7], -0.291. Besides, the results for the composite z-score in test [8], in test [9] and in test [10] were 0.0043, 0.228 and 0.789, respectively. The compound also registered a z-score in [2] of -1.27.
Regarding `CC(C)N1C(=O)C[C@@](C(=O)NC2CC2)(c2ccc([N+](=O)[O-])cc2)[C@H]1c1ccc(CO)cc1`, the composite z-score was 1.3 in test [1]; -1.15 in [3]; -0.673 in test [4]; -0.606 in test [5]; -0.0934 in [6]; -0.0709 in test [7]. For the same compound, the composite z-score in [8] was -0.566; in [9] it was -0.315; in test [10] it was 0.181. Also, in test [2], the z-score was -1.2.
On to `NC(=O)NCC#Cc1ccc2c(c1)[C@]1(C(=O)N2)[C@H](c2ccccc2OCCO)N2[C@H](c3ccccc3)[C@H](c3ccccc3)OC(=O)[C@H]2[C@@H]1C(=O)O`, for which the composite z-score in test [1] is 1.27; in [3] it was -0.351; in test [4], 0.505; in [5], 0.629; in test [6], -0.169; in [7], -0.0035. In addition, the composite z-score was -0.359 in test [8], 0.299 in [9] and 0.589 in test [10]. In [2], this compound returned a z-score of -0.331.
Consider `CN1C2C=C(CCCO)C(C3C(=O)N(C(N)=O)C(=O)C32)C1C1CC1` (stereo not given), for which the composite z-score was -0.071 in [1]; -0.645 in [3]; -0.495 in test [4]; -0.458 in test [5]; -0.0462 in test [6]; 0.0062 in test [7]. Further, the composite z-score was -0.102 in test [8], 0.474 in test [9] and 0.0218 in test [10]. In addition, in [2], the z-score is -0.225.
